Compound activity deposited in PubChem by National Center for Advancing Translational Sciences (NCATS).
A selection: hits, their analogues and other compounds. The true share with any hit is near 15%.
VP16 counter = VP16 counterscreen qHTS for inhibitors of ROR gamma transcriptional activity. Drosophila S2 Gal4-VP16 UAS-luciferase, luminescence, 20 h. Potency, µM (doses to about 53.6 µM), usual class: inhibitors. 310,000 compounds, 3.5% hits;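 further: Gal4-VP16 expression switched on by copper sulfate through the metallothionein promoter; nearly all actives have a fitted effect of over 50% in size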
ELG1 repair inh = qHTS screen for small molecules that inhibit ELG1-dependent DNA repair in human embryonic kidney (HEK293T) cells expressing luciferase-tagged ELG1. AID 504467, 2011. HEK293T ELG1-luciferase reporter, luminescence, 16 h; DNA damage induced by 5-fluorouridine. 330,000 compounds, 2.3% hits. Potency, µM (doses to about 46.1 µM), hits mostly inhibitors; further: nearly all actives have a fitted effect of over 55% in size
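DMSO vehicle served as the neutral condition. Each well held 2,000 cells given 5-fluorouridine plus compound; after 16 hr at 37 °C/5% CO2, ONE-Glo was added and luciferase measured 30 min later.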
RORg inh = qHTS for inhibitors of ROR gamma transcriptional activity. Nuclear receptor ROR-gamma (Mus musculus), P51450. Drosophila S2 Gal4-RORgamma UAS-luciferase reporter, 20 h. Potency, µM (highest dose often 53.6 µM), actives largely listed as inhibitors. 310,000 compounds, 5.4% hits. AID 2551, 2010; further: nearly all actives have a fitted effect of over 60% in size
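Luciferase reporter read in Schneider cells carrying Gal4-RORγ (mouse) and UAS-Photinus luciferase; cells given compound 1 h before 700 uM copper sulfate induction, then incubated 20 h at ambient temperature.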
DT40 TDP1 no CPT = qHTS for Inhibitors of human tyrosyl-DNA phosphodiesterase 1 (TDP1): qHTS in cells in absence of CPT | DT40 Tdp1-/- hTDP1 cells, no CPT, ATP luminescence, 48 h | AID 686978, 2013 | 420,000 compounds, 15% hits | Potency, µM (doses to about 46.2 µM), most hits filed as inhibitors; further: nearly all actives have a fitted effect of over 55% in size
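Growth kinetics read by CellTiter-Glo luminescence after ≥48 hr at 37 °C. Cells: DT40 Tdp1-/- stably carrying human TDP1, 400 per well, compound exposure in the absence of CPT (DMSO vehicle).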
12-LOX inh = Primary qHTS assay for inhibitors of human arachidonate 12S-lipoxygenase (ALOX12): Round 2 | Polyunsaturated fatty acid lipoxygenase ALOX12 (Homo sapiens), P18054 | purified 12hLO, xylenol orange hydroperoxide absorbance | AID 1671190, 2021 | 580,000 compounds, 1.1% hits | Potency, µM (titrated, usually from 108 µM), hits mostly inhibitors
Target sequence (P18054 whole entry, looked up): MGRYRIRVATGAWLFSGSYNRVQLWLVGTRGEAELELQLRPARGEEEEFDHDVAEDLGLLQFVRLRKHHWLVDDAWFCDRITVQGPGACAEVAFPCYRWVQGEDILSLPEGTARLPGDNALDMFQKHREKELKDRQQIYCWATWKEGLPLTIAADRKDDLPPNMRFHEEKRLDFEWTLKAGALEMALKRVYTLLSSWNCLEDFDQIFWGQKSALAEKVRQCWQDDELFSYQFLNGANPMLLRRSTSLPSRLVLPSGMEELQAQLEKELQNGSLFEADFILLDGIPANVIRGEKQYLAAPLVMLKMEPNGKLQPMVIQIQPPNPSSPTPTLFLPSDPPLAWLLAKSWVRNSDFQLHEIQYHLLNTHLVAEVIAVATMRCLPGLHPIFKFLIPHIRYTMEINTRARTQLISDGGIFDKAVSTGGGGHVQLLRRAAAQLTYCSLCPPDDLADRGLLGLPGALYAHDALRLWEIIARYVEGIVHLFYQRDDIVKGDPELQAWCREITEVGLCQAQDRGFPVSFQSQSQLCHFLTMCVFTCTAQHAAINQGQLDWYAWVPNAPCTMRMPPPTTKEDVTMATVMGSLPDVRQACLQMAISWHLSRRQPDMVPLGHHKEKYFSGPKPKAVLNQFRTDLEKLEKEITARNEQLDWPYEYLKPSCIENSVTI
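Purified human 12hLO at 150 nM in 25 mM Hepes, 0.01% Triton X-100, pH 7.0, preincubated 15 min at room temperature with compound. Reaction started with 40 uM arachidonic acid, 30 min at room temperature. Hydroperoxide measured by Fe-xylenol orange, 573/405 nm absorbance ratio.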
DT40 TDP1 CPT = qHTS for Inhibitors of human tyrosyl-DNA phosphodiesterase 1 (TDP1): qHTS in cells in presence of CPT | chicken DT40 Tdp1-/-;hTDP1 cells + 20 nM CPT, ATP luminescence, 48 h | 420,000 compounds, 12% hits | Potency, µM (top dose mostly 46.2 µM), usual class: inhibitors; further: nearly all actives have a fitted effect of over 55% in size
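Chicken DT40 Tdp1-/- cells stably complemented with human TDP1 were seeded at 400 cells/well in medium containing 20 nM camptothecin, exposed to pin-transferred compounds, and grown at 37 °C for at least 48 hr. Viability was read as ATP luminescence.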
Of the large screens only hits and unclear results are named; the others gave an inactive call. The call rests on the fitted dose curve; in most records, active means well fitted curve in the direction sought with a large enough effect; inconclusive means small, poorly fitted or top-dose-only effect, or another doubt; inactive means no such curve, though single readings can be large; an effect the other way counts as inactive or inconclusive.

CC(Nc1nc(-c2ccc(F)cc2)cs1)c1nc2cc(Cl)c(Cl)cc2n1CCOCCO (stereo not drawn)	DT40 TDP1 no CPT 21µM, DT40 TDP1 CPT 23µM (no result: VP16 counter, ELG1 repair inh, RORg inh)
C=CCN(CC=C)C(=S)NC(=O)c1ccc(OC)cc1	VP16 counter 2.2µM, RORg inh 0.89µM, DT40 TDP1 no CPT 5.2µM, DT40 TDP1 CPT 15µM
COc1ccc(O)c(/C=N/NC(=O)c2ccc(CSc3nc(C)cc(C)n3)cc2)c1	VP16 counter 2.5µM, ELG1 repair inh inconclusive, RORg inh 1.3µM, DT40 TDP1 no CPT 2.9µM, DT40 TDP1 CPT 4.6µM
CNC(=O)Cc1ccc(NC(=O)C2CCCCC2)cc1	none (no result: VP16 counter, ELG1 repair inh, RORg inh, DT40 TDP1 no CPT, DT40 TDP1 CPT)
CC(=O)c1sc(Nc2nc3ccc(F)cc3s2)nc1C	VP16 counter 11.2µM, ELG1 repair inh inconclusive, RORg inh 3.16µM, DT40 TDP1 no CPT inconclusive, DT40 TDP1 CPT inconclusive
O=c1oc2ccccc2n1CCN1CCN(c2ccccc2F)CC1	none (no result: VP16 counter, ELG1 repair inh, RORg inh, DT40 TDP1 no CPT, DT40 TDP1 CPT)
COc1ccc(OCCSc2nnc(CCNC(=O)c3ccc(Cl)c(Cl)c3)n2C)cc1	ELG1 repair inh inconclusive, RORg inh inconclusive, DT40 TDP1 no CPT inconclusive, DT40 TDP1 CPT 25.1µM
O=C(NCc1ccccc1)c1ccc(Cl)c(S(=O)(=O)N2CCCC2)c1	ELG1 repair inh inconclusive, DT40 TDP1 no CPT 18µM, 12-LOX inh inconclusive (no result: VP16 counter, RORg inh)
Cc1ccc(C(=O)O)cc1[N+](=O)[O-]	none
Cc1ccnc(NC(=O)c2cnc3ccccc3n2)c1	none (no result: VP16 counter, ELG1 repair inh, RORg inh, DT40 TDP1 no CPT, DT40 TDP1 CPT)
CCOC(=O)c1c(C)oc2nc(C)nc(NCC3CCN(Cc4ccc(F)cc4)CC3)c12	DT40 TDP1 no CPT inconclusive (no result: VP16 counter, ELG1 repair inh, RORg inh)
COc1cccc(NC(=O)C2=COC3=NC(=O)N(Cc4ccccc4)CCN23)c1	none (no result: VP16 counter, ELG1 repair inh, RORg inh, DT40 TDP1 no CPT, DT40 TDP1 CPT)
COc1ccc(/C=N/n2cnnc2)cc1Oc1nc(Cl)ncc1F	none
CCOc1ccc(/C(CCC(=O)O)=N/NC(=S)NCCc2ccccc2)cc1	VP16 counter inconclusive, RORg inh 7.94µM, 12-LOX inh inconclusive
Cc1ccc(NC(=O)C2CCCN(C(=O)Cc3cccc4ccccc34)C2)c(Cl)c1 (stereo not drawn)	none (no result: VP16 counter, ELG1 repair inh, RORg inh, DT40 TDP1 no CPT, DT40 TDP1 CPT)
NNC(=S)NC1CCS(=O)(=O)C1 (stereo not drawn)	VP16 counter 4.5µM, RORg inh 2.8µM
COc1ccc2cc(C(=O)C3CCCN(C(=O)c4cnn(C(C)C)c4)C3)ccc2c1 (stereo not drawn)	DT40 TDP1 no CPT inconclusive, DT40 TDP1 CPT 26µM
CCOc1ccc(CCNC(=O)C2CCN(C(=O)N3CC(CC)Oc4ccc(C)cc43)CC2)cc1 (stereo not drawn)	DT40 TDP1 no CPT inconclusive, DT40 TDP1 CPT inconclusive (no result: VP16 counter, ELG1 repair inh, RORg inh)
CC(C)CC(=O)Nc1nn2c(C(C)C)nnc2s1	none (no result: VP16 counter, ELG1 repair inh, RORg inh, DT40 TDP1 no CPT, DT40 TDP1 CPT)
O=C(Nc1c(N2CCCC2)c2ccccc2oc1=O)C1CC1	none (no result: VP16 counter, ELG1 repair inh, RORg inh, DT40 TDP1 no CPT, DT40 TDP1 CPT)
CCOc1cc(/C=C2\CCC/C(=C\c3cc(Cl)c(O)c(OCC)c3)C2=O)cc(Cl)c1O	VP16 counter 11µM, ELG1 repair inh 6.5µM, RORg inh inconclusive, DT40 TDP1 no CPT 6.5µM, 12-LOX inh inconclusive, DT40 TDP1 CPT inconclusive
Cn1c(=O)c2c(ncn2CC(=O)Nc2cccc(Br)c2)n(C)c1=O	none (no result: VP16 counter, ELG1 repair inh, RORg inh, DT40 TDP1 no CPT, DT40 TDP1 CPT)
CC(=O)C1CCC2C3CCC4=CC(=O)C=CC4(C)C3CCC12C (stereo not drawn)	DT40 TDP1 no CPT 12µM, DT40 TDP1 CPT 21µM (no result: VP16 counter, ELG1 repair inh, RORg inh)
Cc1nc2ccccc2nc1OCC(=O)NCc1ccc2c(c1)OCO2	DT40 TDP1 no CPT 7.3µM, 12-LOX inh inconclusive, DT40 TDP1 CPT 15µM
O=C1NC[C@H](CCCCN2C[C@H](Cc3ccc(O)cc3)N(CC3CCCCC3)C(=O)C2=O)N(CC2CCCCC2)C1=O	12-LOX inh 45µM (no result: VP16 counter, ELG1 repair inh, RORg inh)
CCOc1cccc(C2C(C#N)=C(N)OC(C(C)(C)C)=C2C#N)c1OCC (stereo not drawn)	none (no result: VP16 counter, ELG1 repair inh, RORg inh, DT40 TDP1 no CPT, DT40 TDP1 CPT)
